PubChem BioAssay (NCI)
Compounds without any hit were thinned out: in the full panel of roughly 83,000, 20% have a hit.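 Testing used 96-well plates and a 48-hour single-concentration exposure. Example: -40 means 40% of the starting cells died.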 Unmarked numbers belong to inactive results. Active and inactive are the calls of the source. The calls were made as follows: active = growth percent below 10; inactive = the rest.

tested on: SN12C renal; test: NCI-60 one-dose screen, 48 h (100 = growth as untreated, 0 = no growth, -100 = all killed); settings: 10 µM unless noted

| Structure (SMILES) | growth |
| --- | --- |
| ICCC(c1ccccc1)(c1ccccc1)c1ccccc1 | 69.7% |
| O=C(CSc1nnc(-c2cc(-c3ccccc3)nc3ccccc23)o1)c1ccc(Br)cc1 | 98% |
| O=c1[nH]c(SCc2ccccc2)nc2nc(Nc3ccc(NC(=S)Nc4ccccc4)cc3)nc(-c3ccc(O)cc3O)c12 | 88% |
| Cc1cc(Cl)ccc1Nc1nc(C(F)(F)F)ccc1C(=O)N/N=C/c1ccc(Cl)cc1 | 4.31% (active) |
| Cc1sc2nc3c4ccccc4c(NCCCN(C)C)nn3c(=O)c2c1C | 53.4% |
| C[C@H](C(=O)N[C@@H](Cc1ccc(-c2ccccc2)cc1)C(=O)NC1CC(C)(C)NC(C)(C)C1)c1ccc(-c2ccccc2)c(F)c1 | -50.7% (active) |
| Cc1csc(C#Cc2cncc(O)c2)n1 | 102% |
| CN[C@@H]1C(OC2[C@H](O[C@H]3[C@H](O)[C@@H](O)[C@H](N=C(N)N)[C@@H](O)[C@@H]3N=C(N)N)OC(C)[C@]2(O)CO)OC(CO)C(O)C1O (stereo not given in full) | 108% |
| COCCOCCOCCOCCOc1ccc2c(c1)C(=O)c1nc3ncccc3c(=O)n1-2 | -93% (active) |
| N#CC1c2ccccc2C=CN1C(=O)N(c1ccccc1)c1ccccc1 (stereo not given) | 76.1% |
| Nc1ccc2c(c1)C(=O)c1cc(Cl)c(Cl)cc1-2 | 90.8% |
| COc1ccc2c(c1)C(=Nc1cc(OC)c(OC)c(OC)c1)C(=O)N2 | 97.3% |
| CN(C)CCCN=c1cc2c(=O)n(CCCN(C)C)c(=O)c3c(NCCCN(C)C)cc4c(O)n(CCCN(C)C)c(=O)c1c4c3-2 | 9.31% (active) |
| COc1ccc(-c2cnc(SCC(=O)Nc3ccc(-c4nc5ccccc5s4)cc3)n2-c2ccc(OC)cc2)cc1 | 104% |
| O=c1[nH]cc(Nc2cc(Cl)c3nonc3c2[N+](=O)[O-])c(=O)[nH]1 | 107% |
| CCOC(=O)Nc1cc(-c2ccc(C)c(NS(C)(=O)=O)c2)nn2c(C)nnc12 | 32% |
| NS(=O)(=O)c1cc2c(cc1Cl)NC=NS2(=O)=O | 100% |
| COc1ccc2ncccc2c1Cc1c(OC)ccc2ncccc12 | 89.4% |
| c1ccc(-c2n(Cc3ccc4ccccc4c3)cc[n+]2Cc2ccc3ccccc3c2)cc1 | -34.7% (active) |
| Nc1nc(Nc2ccccc2SSc2ccccc2Nc2nc(N)nc(-c3cccc(Cl)c3)n2)nc(-c2cccc(Cl)c2)n1 | 62.1% |
| CC1CN(CC(O)c2ccc(Br)cc2)CCO1 (stereo not given) | 110% |
| CC[C@@H](C)/C=C(C)/C=C/C(=O)c1c(O)c(-c2ccc(O)cc2)cn(OC2CC(=O)CCC(C)OC(=O)CC2O)c1=O (stereo not given in full) | 17.5% |
| CCCCc1n(Cc2ccc3ccccc3c2)cc[n+]1Cc1ccc2ccccc2c1 | -22.3% (active) |
| COc1cc(/C=C2\SC(N3CCCCC3)=NC2=O)ccc1OCCCCCCOc1ccc(/C=C2\SC(N3CCCCC3)=NC2=O)cc1OC | 25.3% |
| CCCCCCCCN(CCO)CCCCCCCC | 104% |
